In PubChem BioAssay (NCI) one finds growth data, which are given here for 26 compounds.

Where “and” joins values, the source holds several entries; their conditions need not be identical. Equal values may be shown once. Compounds without any hit were thinned out: in the full panel of roughly 83,000, 20% have a hit.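 Compound tested at a single concentration for 48 hours in 96-well plates; a percent growth value below 10 was scored as active.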 A number with no mark means an inactive call. Calls of active or inactive are those of the source.

This assay deals with T-47D breast. Put plainly: NCI-60 one-dose screen, 48 h (100 = growth as untreated, 0 = no growth, -100 = all killed). The following applies: 10 µM unless noted.
Take `C=C(CN1CC=CCC1)[C@@H]1CC[C@]2(COC(C)=O)CC[C@]3(C)[C@H](CC[C@@H]4[C@@]5(C)CC[C@H](O)C(C)(C)[C@@H]5CC[C@]43C)[C@@H]12`: the growth was 78.7%. As for `Cc1c(O)c(O)cc2c3c(oc12)CC(c1ccc2c(c1)OCO2)CC3=O` (stereo unspecified), the figure is 67.4%.

As for `O=c1c2c([nH]c3ccccc13)CCCC2`, the growth is 105% and 55.5%. As for `Clc1ccc(/C=N\N2CCCCCC2)cc1`, the figure is 108% and 97.4%. As for `CCOC(=O)c1nc2c3ccccc3cnn2c1C(=O)c1ccc(OC)cc1`, the figure is 85.9%; as for `COc1ccc(-c2nn3c(-c4cc(F)c(Cl)cc4Cl)nnc3s2)cc1`, 50.3%; as for `O=C1C(=C(O)c2ccccc2)C(=O)c2ccccc21`, 103%. The result for `O=C(Nc1ccccc1C(=O)N/N=C(\c1ccccc1)c1ccccn1)c1ccccc1` reads 13.3%; that for `COc1cc(-c2[nH]ncc2Nc2ccc(Cl)cc2)cc(OC)c1OC`, 46.4%; that for `O=C([C@H]1C[C@H]1c1ccc(S(F)(F)(F)(F)F)cc1)N1CCN(c2cc(Cl)ccc2C(F)(F)F)CC1`, 74.9%. `Clc1ccc2c(NCCN3CCN(c4ccnc(N5CCCC5)n4)CC3)ccnc2c1`: the growth was 2.2% (active). Consider `Cn1c(=O)c2c(nc(Nc3cc(=O)[nH]c(=O)[nH]3)n2Cc2ccccc2)n(C)c1=O`, for which the growth was 18.9%. The result for `Cc1ccc(S(=O)(=O)OC[C@@]2(C)CC[C@]3(C)CC[C@]4(C)C(=CC[C@@H]5[C@@]6(C)CCCNC(C)(C)[C@@H]6CC[C@]54C)[C@@H]3C2)cc1` reads -82.8% (active). As for `Cc1nc(-n2[nH]c(=O)ccc2=O)sc1N=Nc1ccccc1`, the figure is 94%.

For the compound `CCCCC#Cc1c(/C=C(\CCCC)SCC)n(C)c(=O)[nH]c1=O`, the growth was 84.4%.

Regarding `O=C(CCN1CCOCC1)Nc1cccc(-n2cc(-c3ccncc3)c(-c3ccc(Cl)c(O)c3)n2)c1`, the growth was 38.3%. The result for `CCOC(=O)c1cnn(CC(O)CC)c1NC(=O)NCc1ccccc1C(F)(F)F` (stereo unspecified) reads 86.7%. As for `O=C(Nc1cc(C(F)(F)F)cc(C(F)(F)F)c1)c1cc(Cl)ccc1O`, the figure is -14% (active) and -1.66% (active); as for `O=C(N/N=C/c1ccc(O)cc1O)c1cccc(Nc2ccnc(C(F)(F)F)c2)c1`, 28.8%. As for `O=S(=O)(Nc1ccc(F)cc1)c1ccc(-c2cnc(C3CC3)o2)cc1`, the figure is 32.6%; as for `Nn1c(-c2ccc(Cl)cc2)nc2c(-c3ccc(Cl)cc3)nc3ccc(Cl)cc3c2c1=O`, 9.59% (active); as for `COc1ccc2c(c1)oc1c(C)c3c(c(C)c12)C(=O)N(Nc1ccccc1)C3=O`, 88.1%. With `Cc1cnc(C(=O)NNc2nc3sc4c(c3c(=O)[nH]2)C(C)CCC4)cn1` (stereo unspecified), the growth was 30.4%.

As for `COC(=O)c1nc(-c2ccc(C)cc2)oc1Sc1ccc(C)cc1`, the growth was 72.9%. As for `O=C1OCC2=C1C(c1cccc(C(F)(F)F)c1)c1cc3c(cc1N2CCO)OCCO3` (stereo unspecified), the figure is 51%; as for `C=C(CNCCc1ccc(O)cc1)[C@@H]1CC[C@]2(CO)CC[C@]3(C)[C@H](CC[C@@H]4[C@@]5(C)CCC(NCCc6ccc(O)cc6)C(C)(C)[C@@H]5CC[C@]43C)[C@@H]12` (stereo partly specified), -69.1% (active).
